Compounds with a hit are over-represented: about 5.9% of the library has one in this group of screens.
LANA-H2A inh: blocks KSHV LANA binding to histone H2A/H2B | Q9QR71 | cell-free LANA-H2A/H2B peptide, fluorescence polarization | inhibition, % (concentration not given with the values) | 320,000 compounds, 0.6% hits | AID 2629; in the data active means inhibition mostly above about 10%, no sharp cut-off; inactive means mostly below about 6.7%
Rtt109 HAT inh: C. albicans Rtt109 histone acetyltransferase inhibition; purified Rtt109/Vps75, ThioGlo CoA-SH fluorescence, 4 h; inhibition, % at 34.9 µM; 330,000 compounds, 0.16% hits; AID 540336;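 active means inhibition of at least 50% in every replicate; inconclusive means best replicate reaches 50% inhibition but some replicates fall short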
ALR inh: inhibitors of human sulfhydryl oxidase ALR. AID 485317. 290,000 compounds, 3.8% hits. P55789. inhibition, % (concentration not given with the values). purified ALR, DTT oxidation, H2O2 HRP-luminol luminescence;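 active means mean replicate inhibition above about 79%, with every replicate also reaching it, limit read from the data; inconclusive means only one of the two criteria met; inactive means mean below limit and not every replicate reaching it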
rCAG RNA binder: binds r(CAG) RNA repeats; r(CAG) RNA repeat, TO-PRO-1 dye displacement fluorescence; inhibition, % at 3 µM; 370,000 compounds, 1.3% hits;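 active means inhibition above the plate cutoff, the mean of all test compounds on that plate plus 3 SD, cut at about 35% in these data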;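 further: 0% = DMSO alone and 100% = 100 µM mitoxantrone as full dye displacement; higher means more dye released from RNA so lower well fluorescence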
ABHD5 PLIN5 PPI: blocks binding of human ABHD5 to perilipin-5; Q00G26+Q8WTS1; Split G. princeps luciferase complementation, luminescence, 4 h; inhibition, % at 4 µM; 360,000 compounds, 0.78% hits; AID 602281;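 active means inhibition above the mean inhibition across every tested compound plus 3 SD, cut at about 22% in these data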;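 further: 0% = DMSO only wells and the 100% control is not disclosed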
Target sequence (Q00G26 whole entry, looked up): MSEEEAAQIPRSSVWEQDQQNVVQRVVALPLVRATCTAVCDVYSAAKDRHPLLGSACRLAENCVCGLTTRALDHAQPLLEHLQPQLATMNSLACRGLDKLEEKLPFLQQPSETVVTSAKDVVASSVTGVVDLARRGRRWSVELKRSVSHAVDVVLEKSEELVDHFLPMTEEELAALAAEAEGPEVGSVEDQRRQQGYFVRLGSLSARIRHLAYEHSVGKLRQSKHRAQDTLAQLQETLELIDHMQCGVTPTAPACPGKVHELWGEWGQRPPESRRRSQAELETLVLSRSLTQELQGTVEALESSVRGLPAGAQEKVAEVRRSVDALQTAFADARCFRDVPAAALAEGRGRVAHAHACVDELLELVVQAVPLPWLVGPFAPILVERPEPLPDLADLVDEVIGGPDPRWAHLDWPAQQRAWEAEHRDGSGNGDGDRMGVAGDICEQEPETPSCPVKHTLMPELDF
Target sequence (Q8WTS1 whole entry, looked up): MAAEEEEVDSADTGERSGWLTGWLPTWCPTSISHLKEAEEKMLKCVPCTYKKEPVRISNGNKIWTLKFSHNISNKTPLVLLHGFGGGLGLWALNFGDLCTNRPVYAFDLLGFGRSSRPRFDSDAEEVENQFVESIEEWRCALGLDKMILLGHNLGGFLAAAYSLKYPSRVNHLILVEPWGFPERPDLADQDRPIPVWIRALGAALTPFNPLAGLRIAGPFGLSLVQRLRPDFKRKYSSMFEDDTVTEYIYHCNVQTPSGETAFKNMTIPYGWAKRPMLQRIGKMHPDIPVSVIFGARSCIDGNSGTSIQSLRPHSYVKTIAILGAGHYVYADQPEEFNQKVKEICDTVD
PRMT1 inh: inhibitors of human PRMT1; recombinant PRMT1, activity-based probe fluorescence polarization; inhibition, % at 2.79 µM; 370,000 compounds, 1.3% hits;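 active means inhibition above about 21% made by adding two undisclosed values, limit read from the data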
rCAG bind conf: r(CAG) RNA repeat binding, confirmation; shares compounds with rCAG RNA binder; TO-PRO-1 dye displacement fluorescence; inhibition, % at 3 µM; 4,300 compounds, 70% hits;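 active means inhibition above a per-plate cutoff, the mean inhibition of sample wells plus 3 SD, cut at about 35% in these data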;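 further: loss of TO-PRO-1 fluorescence as compound displaces dye from 1x1 AA loop RNA; 0% = DMSO only wells and 100% = 100 µM mitoxantrone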
DNA CAG counter: counter-screen for rCAG RNA binders: DNA CAG dye complex inhibitors. shares compounds with rCAG RNA binder. d(CAG) DNA oligo TO-PRO-1 dye displacement, fluorescence. inhibition, % at 3 µM. 4,300 compounds, 94% hits. AID 652068;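 active means inhibition above its plate's cutoff, the mean test-well inhibition plus 3 SD, cut at about 4.8% in these data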;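 further: 0% = DNA dye mix with DMSO and 100% = 100 µM mitoxantrone; hits displace the dye from DNA and so lower well fluorescence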
An asterisk follows results filed as active; i = inactive; u = inconclusive; x = no result given; ! = a repeat was not active.

SMILES	LANA-H2A inh	Rtt109 HAT inh	ALR inh	rCAG RNA binder	ABHD5 PLIN5 PPI	PRMT1 inh	rCAG bind conf	DNA CAG counter
C/C(=N\NC(=O)c1cccc(S(=O)(=O)Nc2ccccc2Cl)c1)c1ccco1	1	-1	28	48*	2	-4	18	6.8*
COc1cc(C#Cc2c(-c3cncn3C)n(C)c3ccc(-c4cnc(OC)nc4)cc23)cc(OC)c1	2	-8	3	74*	22	2	15	10*
COC(=O)[C@]12C[C@H](CC(=O)NCCC(C)C)C(=O)N(Cc3ccccc3)C1=C[C@H](C1CCCC1)O[C@@H]2C	x	x	x	2	x	-1	x	x
COc1ccc(C2=NN(c3nc4ccccc4s3)C(=O)/C2=C\N(C)C)cc1	1	11	16	46*	-3	0	38*	13*
CCOC(=O)[C@@]12CN(C(=O)OC(C)(C)C)CC=C1N(Cc1ccc(OC)cc1)C(=O)[C@H]2CC(=O)NCCCN1CCCC1=O	x	x	x	3	x	-2	x	x
Cc1ccc(C(=O)Nc2cccc([N+](=O)[O-])c2)cc1S(=O)(=O)Nc1ccc(NC(=O)c2ccccc2)cc1	1	2	-5	55*	11	0	41*	21*
COc1cc(C)ccc1S(=O)(=O)NC(=O)Cn1nnc(COc2ccc3c(c2)CCCC3)c1C	x	x	x	48*	0	0	42*	12*
O=C(O)c1cc(Cl)c(Cl)cc1C(=O)N(Cc1ccccc1)Cc1ccccc1	2	-3	9	37*	8	5	45*	12*
CCOC(=O)C1CCN(C(=O)C(C)(C)NC(=O)Nc2ccc(OC)c(Cl)c2)CC1	x	x	x	x	x	-2	x	x
CCC1CCc2c(sc(NC(=O)C3CC=CCC3C(=O)O)c2C#N)C1 (stereo not drawn)	-1	8	26	59*	-5	2	39*	11*
O=[N+]([O-])c1ccc(Cl)c(S(=O)(=O)Nc2cccc(-c3ccc(N4CCOCC4)nn3)c2)c1	1	4	-11	38*	3	-3	32	9.9*
Cc1ccc2nc(NNC(=O)c3ccc(S(=O)(=O)N4CCc5ccccc5C4)cc3)sc2c1	-1	6	2	51*	34*	-3	60*	29*
Cc1ccccc1CSc1nnc(-c2ccccn2)n1C	1	x	-2	3	0	-4	x	x
Cn1cc([C@]2(O)C(=O)Nc3c(F)cccc32)c2ccccc21	x	x	x	3	0	0	x	x
CC(=O)N(c1ccccc1)c1ccccc1[N+](=O)[O-]	x	x	x	-2	-2	-4	x	x
Cc1cc(C)c(S(=O)(=O)/N=C2\C=C(NS(=O)(=O)c3ccccc3)C(=O)c3ccccc32)c(C)c1	-3	-2	-32	45*	3	2	85*	57*
Cc1ccc(NS(=O)(=O)c2cc3c(cc2Cl)NC(=O)CO3)cc1C	x	x	x	x	x	-1	x	x
O=C(c1c(O)cc(O)cc1O)C1c2c(cc(O)c3c2O[C@H](c2ccc(O)cc2)[C@@H](O)C3)OC1c1ccc(O)cc1 (stereo partly drawn)	-4	8	99*	37*	8	6	45*	16*
CCS(=O)(=O)C1=NN2C(=N)/C(=C\c3ccc(OC(=O)c4ccco4)c(OC)c3)C(=O)N=C2S1	1	u	54	52*	0	5	80*	47*
CCCc1nn2c(N)c(/C=C3\C=Nc4ccccc43)c(=O)nc2s1	-3	1	92*!	51*!	1	0	49*	14*
Cc1cccc(NC(=O)COc2ccc(/C=C\c3[nH]c(=O)[nH]c(=O)c3[N+](=O)[O-])cc2)c1	1	7	29	87*	3	7	87*	66*
CC1(OC(=O)c2cccs2)C(=O)C=C2C=C(c3ccsc3)OC=C2C1=O (stereo not drawn)	3	x	-16	x	x	x	x	x
C=CCCC1CN(Cc2ccc(OC)cc2)S(=O)(=O)c2c(F)cccc2O1 (stereo not drawn)	x	x	x	0	x	-4	x	x
COc1ccc(-n2c(SCC(=O)Nc3ccc(S(=O)(=O)Nc4nccs4)cc3)nnc2-c2ccco2)cc1	x	x	x	74*	x	-1	69*	30*
Cc1ccc(NC(=O)CC(=O)c2ccc([N+](=O)[O-])cc2)cc1S(=O)(=O)Nc1cccc(Cl)c1	-2	12	0	50*	1	-2	64*	25*
SMILES	LANA-H2A inh	Rtt109 HAT inh	ALR inh	rCAG RNA binder	ABHD5 PLIN5 PPI	PRMT1 inh	rCAG bind conf	DNA CAG counter
O=[N+]([O-])c1cccc(NCCCN2CCC(C(O)(c3ccccc3)c3ccccc3)CC2)c1	x	x	x	4	x	0	x	x
Nc1ccc(O)c([N+](=O)[O-])c1	-9	-10	-14	8	-1	8	x	x
CC(C)C[C@@H]1COc2cc(N3CCSCC3)ccc2S(=O)(=O)N1C	x	x	x	5	x	0	x	x
O=C(NCc1ccccc1)c1sc(=S)n2c1[nH]c(=O)c1ccccc12	3	0	98*	47*	4	3	83*	50*
NC(=NCCc1c[nH]c2ccccc12)NC(=O)OCc1ccccc1	x	x	x	2	x	3	x	x
Cc1ccc(S(=O)(=O)CCSc2cccc(C(=O)Nc3ccccc3C(=O)O)c2)cc1	-1	1	99*	80*	-1	77*	83*	52*
COC(=O)[C@]12C[C@H](CC(=O)N3CCN(C(=O)C4CC4)CC3)C(=O)N(Cc3ccc4c(c3)OCO4)C1=C[C@H](COCc1ccccc1)O[C@@H]2C	x	x	x	5	x	3	x	x
COc1ccc(-c2csc(NC(=O)c3ccccc3F)c2C(=O)O)cc1	1	x	-18	48*	-4	6	32	6.1*
COC(=O)[C@H](CC(C)C)NC(=O)NCCCc1ccccc1	0	-7	x	48*	-5	2	1	-2
C/C(=N\OCc1nc2ccccc2c(=O)n1/N=C/c1cc(C)cc([N+](=O)[O-])c1O)c1ccccc1	6	-19	2	56*	-9	0	64*	25*
COc1ccc(NC(=O)CSc2nc(O)cc(=O)n2-c2ccccc2)cc1	-9	6	99*	38*	2	-1	14	7.5*
CC1(c2nnnn2C2CCCCC2)CCCC(=O)N1CCc1ccc(O)cc1 (stereo not drawn)	x	x	x	6	x	-1	x	x

High-throughput results deposited in PubChem by several laboratories.
